This is a sample that favours compounds with a hit; in the whole collection about 1.9% have one here.
FPRL1 binder – human FPRL1 ligand, with FPR counter-screen. 24,000 tested, 0.3% active. P25090. FPRL1-expressing cells, fluorescent ligand binding inhibition, flow cytometry. inhibition, % (concentration not given with the values);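 further: 0% = buffer alone and 100% = receptor blocker peptide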
S aureus QS inh – S. aureus quorum sensing inhibition | 24,000 tested, 0.3% active | S. aureus RN6390 RNAIII-GFP reporter, AIP-induced, flow cytometry 3 h | inhibition, % at 2 µM;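 active means share of bacteria positive for the green fluorescent reporter and its mean brightness both inhibited by 50% or more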;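 further: 0% = AIP-stimulated control and 100% = unstimulated bacteria without AIP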
FPR ligand – binds the human formylpeptide receptor FPR | inhibition, % (no concentration beside the values) | FPR-expressing cells, fluorescent ligand binding, flow cytometry | 24,000 tested, 0.74% active;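 further: 0% = buffer wells and 100% = receptor blocker peptide wells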
Target sequence (P21462 whole entry, looked up): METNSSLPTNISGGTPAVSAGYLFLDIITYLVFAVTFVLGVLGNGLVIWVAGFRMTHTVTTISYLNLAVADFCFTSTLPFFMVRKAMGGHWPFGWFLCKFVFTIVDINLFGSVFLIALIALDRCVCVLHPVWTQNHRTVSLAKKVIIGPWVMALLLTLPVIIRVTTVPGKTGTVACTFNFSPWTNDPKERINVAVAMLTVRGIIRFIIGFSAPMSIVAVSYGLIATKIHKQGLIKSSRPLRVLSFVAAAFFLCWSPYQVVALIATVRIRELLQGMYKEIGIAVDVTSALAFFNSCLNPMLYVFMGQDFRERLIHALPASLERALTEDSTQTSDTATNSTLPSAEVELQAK
LNCaP diff act – promotes differentiation of LNCaP prostate cells. flow cytometry side scatter, 4 d. side scatter shift, % at 10 µM. 24,000 tested, 0.56% active;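 active means side scatter shift above 30%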;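 further: androgen-responsive LNCaP prostate cancer cells in charcoal-stripped serum medium; percent of cells past a gate set so DMSO wells show 10% shift; higher shift means more granular cells and more differentiation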
* = called active by the depositor; . = not tested or not shown. Unless noted, no stated cut-off is given here; in the data, active means inhibition above about 30%; inconclusive means no clear call, values can overlap the other calls; inactive means below that.

SMILES	FPRL1 binder	S aureus QS inh	FPR ligand	LNCaP diff act
COc1ccc(OC)c(C2/C(=C(/O)c3ccccc3)C(=O)C(=O)N2Cc2ccco2)c1 (stereo not given)	-15	.	92*	.
COc1ccccc1OCc1ccc(C(=O)Nc2ccncc2)o1	-4	0	-4	9
CCn1cc(C(=O)NCc2cccs2)c(=O)c2cc(S(=O)(=O)N3CCOCC3)ccc21	-4	-2	-1	7
C1COC(NC(C2CC2)C2CC2)=N1	3	-2	-4	1
CC(=O)OCCNc1cc(N2CCN(C)CC2)c2noc3c2c1C(=O)c1ccccc1-3	53*	-2	6	15
Cc1nn(-c2ccccc2)c2sc(C(=O)N3CCOCC3)cc12	10	-8	7	12
CN1CCN(c2cc3c(c4c2[nH]c2ccccc24)C(=O)CC(C)(C)C3)CC1	-1	0	-10	63*
Cn1nc(-c2ccc(Cl)cc2)c2cc(C(=O)NCCCN3CCCC3)sc21	-1	-1	1	62*
Cc1ccc(OCC(O)Cn2c(=N)n(CCN3CCCCC3)c3ccccc32)cc1 (stereo not given)	-2	0	-5	58*
COc1ccc(CCn2c(-c3ccco3)nc3nc4ccccc4nc32)cc1	-6	1	5	10
Cc1[nH]n2c(=O)c(C#N)c(-c3ccccc3)nc2c1-c1ccccc1	-8	.	90*	.
COc1ccc2c(c1)CCc1c(C(=O)Nc3cc(C)n(Cc4ccc(Cl)cc4)n3)noc1-2	2	3	1	62*
Cc1ccc(-n2nc(C(=O)N3CCN(C)CC3)c3c4ccccc4n(C)c3c2=O)cc1	2	-2	-2	10
O=S(=O)(c1cccc2nsnc12)N1CCc2ccccc21	6	-2	-1	13
CCOC(=O)N1CCC(NC(=O)c2cc(C(=O)Nc3ccc(OC)c(OC)c3)ccc2CO)CC1	34*	-6	15	15
Cc1ccc(/C(O)=C2\C(=O)C(=O)N(CC(C)O)C2c2ccc(N(C)C)cc2)cc1 (stereo not given)	24	.	36*	.
CCOC(=O)Cc1cc(=O)n2[nH]c(C)c(-c3ccc(Cl)cc3)c2n1	1	.	54*	.
Cc1oc(-c2cccc(Cl)c2)nc1CN1CCCC(C(=O)NCCCN2CCOCC2)C1 (stereo not given)	2	-8	2	26
S=C(N=Nc1ccccc1)NNc1ccccc1	6	-1	6	5
COc1cc(-n2nc(C)c3c2OC(N)=C(C#N)C3c2ccccc2)c(Cl)c(Br)c1O (stereo not given)	-2	0	36*	6
Cc1ccccc1-c1nc(CN2CCC(C(=O)O)CC2)c(C)o1	-4	-7	-6	4
Cc1ccc(-c2cc3nc4c(c(=O)n3[nH]2)CCCC4)cc1	4	0	2	3
CC1CN(c2nc3ccccc3nc2C(C#N)C(=O)OC2CCCCC2)CC(C)O1 (stereo not given)	-4	61*	-3	3
COc1ccccc1-n1c(SC)nc(O)cc1=O	-10	2	41*	7
CCSCc1nnc(SCC(=O)Nc2cccc(SC)c2)n1C	-2	-3	-4	5
SMILES	FPRL1 binder	S aureus QS inh	FPR ligand	LNCaP diff act
CN(C(=O)COC(=O)C1CCN(S(=O)(=O)c2cccs2)CC1)C1CCS(=O)(=O)C1 (stereo not given)	0	-2	-4	7
CCOC(=O)Cc1cc(=O)n2[nH]c(C)c(-c3ccc(OC)cc3)c2n1	1	3	44*	2
O=C(NCCN1CCOCC1)NC1(C(F)(F)F)Oc2ccc(Cl)cc2O1 (stereo not given)	-7	0	66*	13
O=C(N1CCN(Cc2ccccc2)CC1)C12CC3CC(CC(C3)C1)C2	-5	0	6	7
Cc1[nH]n2c(=O)c3c(nc2c1-c1ccc(Cl)cc1)CCC3	0	.	51*	.
O=c1cc(N2CCC(Cc3ccccc3)CC2)[nH]c(=O)n1C1CCCCC1	2	16	-2	18
Cc1n[nH]c(C)c1S(=O)(=O)Nc1ccc2c(c1)OCCO2	11	-1	-1	7
CCCCn1c(NC(=O)c2ccccc2Cl)c(C#N)c2nc3ccccc3nc21	-1	.	3	.
CCCCC1C(=O)N(c2ccccc2)N(c2ccccc2)C1=O	0	-1	50*	4
CCOc1cccc(/C(O)=C2/C(=O)C(=O)N(Cc3ccco3)C2c2ccncc2)c1 (stereo not given)	29	.	48*	.
Cn1cc(/C=N/n2cnc3sc4c(c3c2=O)CCCC4)c2ccccc21	-2	68*	-2	2
